UGM FP inh: M. tuberculosis UGM enzyme inhibitors, primary screen, biochemical, fluorescence polarization, single point; UDP-galactopyranose mutase (Mycobacterium tuberculosis (strain ATCC 25618 / H37Rv)), …; purified UGM, fluorescence polarization probe displacement; inhibition, % at 10 µM; hit rate 0.06% among 320,000; AID 504406, 2011; in the data active = inhibition above about 10%, passing the limit was not always enough; inconclusive = no clear call, values can overlap the other calls
Mtb bLac sens: beta-lactam sensitization of Mtb H37Rv, H37Rv | hit rate 0.27% among 330,000 | M. tuberculosis H37Rv growth with meropenem, percent inhibition | inhibition, % at 25 µM; call rule not given here;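 also: growth measured after seven days incubation then overnight dye step; 0% = bacteria only wells and 100% = bacteria with antibiotic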
GDH-TPI counter-1: GDH-TPI coupling enzyme inhibitors, primary screen, artefact control for M. tuberculosis FBA inhibitor project, biochemical, absorbance, full deck; GDH-TPI coupled enzyme counterscreen, NADH absorbance; inhibition, % at 4.8 µM; hit rate 1.2% among 360,000; in the data active = inhibition above about 30%;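 also: 0% = DMSO wells and 100% = wells lacking the enzyme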
FBA Mtb inh: Mtb FBA enzyme inhibitors, primary screen, biochemical, fluorescence, strain H37Rv. AID 588726, 2011. purified M. tuberculosis FBA, fluorescence read-out. inhibition, % at 1 µM. Fructose-bisphosphate aldolase (Mycobacterium tuberculosis (strain ATCC 25618 / H37Rv)), …. hit rate 2.3% among 360,000;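 also: 0% = vehicle and 100% = reference inhibitor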
Target sequence (P9WQA3 whole entry, looked up): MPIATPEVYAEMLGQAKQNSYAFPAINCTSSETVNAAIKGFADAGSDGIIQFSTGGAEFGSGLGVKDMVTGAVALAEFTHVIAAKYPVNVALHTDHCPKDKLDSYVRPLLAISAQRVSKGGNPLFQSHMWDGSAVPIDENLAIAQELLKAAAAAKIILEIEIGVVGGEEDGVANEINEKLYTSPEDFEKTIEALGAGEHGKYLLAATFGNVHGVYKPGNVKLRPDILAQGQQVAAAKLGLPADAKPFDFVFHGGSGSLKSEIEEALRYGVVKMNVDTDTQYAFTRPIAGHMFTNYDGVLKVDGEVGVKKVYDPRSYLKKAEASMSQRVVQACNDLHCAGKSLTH
Rv3671c protease: Rv3671c serine protease inhibitors, primary screen, biochemical, fluorescence polarization, M. tuberculosis H37Rv. hit rate 0.048% among 320,000. inhibition, % at 5.96 µM. AID 2606, 2010. P9WHR9; in the data active = inhibition above about 38%;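 also: extracellular domain of Rv3671c used as enzyme; 0% = enzyme with DMSO and 100% = no enzyme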
Mtb FBA confirm: M. tuberculosis aldolase blockers, biochemical, fluorescence, strain H37Rv, confirmation; shares compounds with FBA Mtb inh; purified M. tuberculosis FBA, fluorescence read-out; inhibition, % at 1 µM; hit rate 78% among 5,600; AID 651616, 2012;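 also: 0% = vehicle wells and 100% = reference inhibitor wells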
GDH-TPI counter-2: GDH-TPI coupling enzyme inhibitors, artefact control for M. tuberculosis FBA inhibitor project, biochemical, fluorescence, high throughput. shares compounds with FBA Mtb inh. GDH-TPI coupled enzyme counterscreen. inhibition, % at 1 µM. hit rate 81% among 5,600. AID 652141, 2013; in the data active = inhibition above about 10%
GDH-TPI dose: GDH-TPI coupling enzyme inhibitors, dose response, artefact control for M. tuberculosis FBA inhibitor project, biochemical, fluorescence, IC50; hit rate 79% among 170; IC50, µM; GDH-TPI coupled enzyme assay, artifact counterscreen; shares compounds with FBA Mtb inh; call rule not given here
Active calls of the source: *; ? = inconclusive; . = no result shown; + = active, no number. Compounds with a hit are over-represented: about 3.5% of the library has one in this group of screens. Rule as the data show it, unless noted: active = inhibition above about 27%; inactive = the rest.

SMILES	UGM FP inh	Mtb bLac sens	GDH-TPI counter-1	FBA Mtb inh	Rv3671c protease	Mtb FBA confirm	GDH-TPI counter-2	others
CN1CCSc2ccc(C(=O)NCc3cccc(Br)c3)cc21	-5.5	-3.1	-2.4	66.4*	2.9	50.5*	34.8*
COc1ccc2c(c1)cc(C(=O)N[C@@H](Cc1ccccc1)C(=O)N[C@@H](C)C(=O)O)n2C	2.8	-5.8	14.7	59.0*	1.1	31.4*	9.0	GDH-TPI dose=2.45*
COc1cc(S(=O)(=O)N2CCCN(C)CC2)ccc1NC(C)=O	-1.8	1.2	-6.9	3.9	-0.1	.	.
O=c1cc(CN2CCCC2)c2c(ccc3ccccc32)o1	.	.	.	12.8	.	.	.
O=C(CN(c1ccccn1)S(=O)(=O)c1ccc(F)cc1)Nc1ccc(F)cc1F	3.0	6.4	6.0	34.7*	3.2	116.9*	90.1*
C/C(=N\Nc1nc(-c2cc(C)ccc2C)cs1)c1cc2c(ccc3ccccc32)oc1=O	-0.6	1.2	12.2	28.7*	-6.9	69.3*	42.8*
Cc1cc(C)c(OCCCNC2CCCC2)c(Br)c1	0.6	-8.3	6.5	67.1*	-5.3	+	+
CCN(CCC#N)c1ccc(N2C(=O)CCCC2=O)cc1[N+](=O)[O-]	5.1	-3.4	3.0	-0.1	4.4	.	.
Nc1nc(-c2ccccc2)cn1N	-6.1	-4.5	2.5	1.6	-0.2	.	.
COc1ccc(CCNC(=O)c2ccc3c(c2)N(Cc2ccccc2)CCS3)cc1OC	3.3	0.1	10.0	64.2*	-3.3	100.2*	82.9*
CCC(C)[C@H](NC(=O)Nc1ccccc1F)C(=O)O (some centres not stated)	-0.6	-4.9	-1.0	-2.8	-8.7	.	.
CC(C)=CCN1CCN(Cc2cn[nH]c2C2CCCCC2)CC1CCO (configuration not stated)	1.8	-6.0	.	.	-5.6	.	.
COc1ccccc1-n1c(SC)nc2c(sc(=S)n2-c2ccccc2)c1=O	.	.	4.8	-0.2	.	.	.
O=C(c1cc2c(ccc3ccccc32)oc1=O)N1CCN(CCO)CC1	1.1	4.7	25.7	52.6*	-2.0	62.7*	61.9*
Cc1ccccc1OCC(=O)N1CCC2(CC1)CC(=O)c1ccccc1O2	-1.2	-2.6	0.3	7.3	4.7	.	.
Cc1c(OCc2nn[nH]n2)ccc2c3c(c(=O)oc12)CCC(C)C3 (configuration not stated)	4.1	-12.5	26.6	107.1*	-2.5	+	154.7*
N#Cc1ccc(-c2ccc3c(c2)OCO3)nc1SCC(=O)OCc1ccccc1	1.5	-5.6	4.6	60.3*	-24.4	67.0*	43.7*
OCCCNc1ncnc2c1ncn2[C@H]1CN(Cc2ccco2)C[C@@H](CO)O1	.	.	4.5	2.6	.	.	.
CCNS(=O)(=O)c1ccc2c3c(cccc13)C(=O)N2	-0.5	4.7	19.1	65.1*	-4.4	53.4*	38.0*
Cn1cnnc1SCC(=O)c1ccc(O)c(O)c1	-1.8	2.7	18.0	-1.4	-2.2	.	.
CCN(c1ccccc1)S(=O)(=O)c1ccc(Oc2ccc(C(C)=O)cc2OC)nc1	-2.1	2.9	-3.2	-3.1	3.8	.	.
COc1ccc2c(COC(=O)CNS(=O)(=O)c3ccc(C)c(C)c3)cc(=O)oc2c1	-0.9	-12.8	11.1	72.7*	-8.0	30.9*	27.8*
COc1ccc(/C=C2\Oc3cc(OCC(=O)N4CCC[C@H]4C(=O)O)ccc3C2=O)c(OC)c1	-1.8	-2.9	-2.9	-1.5	-7.9	.	.
Nc1c(C(=O)NCc2ccco2)c2nc3ccccc3nc2n1CCN1CCOCC1	0.4	2.0	13.6	72.4*	-9.6	107.5*	88.9*
O=C(CCC(=O)NC1CCCCC1)Nc1cccnc1	2.4	-2.4	-13.7	0.2	4.2	.	.
SMILES	UGM FP inh	Mtb bLac sens	GDH-TPI counter-1	FBA Mtb inh	Rv3671c protease	Mtb FBA confirm	GDH-TPI counter-2	others
COc1ccc([C@H]2CC(=O)C=C(c3cccc4c3sc3ccccc34)C2)cc1OC	3.3	54.0	19.8	0.3	-33.7	.	.
COc1ccc(-c2cc(C(=O)NC3CCCC3)c3ccccc3n2)cc1	1.6	17.7	21.0	40.5*	1.6	72.0*	55.1*
COc1ccc2oc(C(=O)OCC(=O)NCCc3ccccc3)c(C)c2c1	2.0	-11.9	7.9	31.6*	-12.9	57.8*	43.0*
CCCCn1c(-c2cccnc2)nc2cc3[nH]c(=O)c(C(C)C)nc3cc21	1.2	44.9	30.9*	63.6*	-2.8	+	170.1*
COc1ccc(C2(C)C(C#N)C(=O)NC(=O)C2C#N)cc1 (configuration not stated)	.	.	0.5	-0.4	.	.	.
Cc1c(C)c2ccc(OCC(=O)Nc3cccnc3)c(C)c2oc1=O	0.2	3.4	13.8	60.4*	-5.5	-2.1	2.5
O=C(Nc1cccc2ccccc12)N1CCN(c2ccc(F)cc2)CC1	3.7	-2.1	4.7	29.9*	-4.7	54.1*	55.2*
CCOC(=O)c1c(-c2ccc(C)cc2)cn2ccccc12	-1.4	12.8	11.9	88.8*	-8.8	106.2*	79.5*
CCN(CC)C(=O)[C@H]1C[C@H](CC(=O)NCc2ccc(OC)c(OC)c2)C(=O)N2CCc3c([nH]c4cc(-c5ccco5)ccc34)[C@]12C	.	.	16.4	46.1*	.	144.2*	104.6*
COCCCN(C(=O)C1CCC1)c1c(N)n(Cc2ccccc2)c(=O)[nH]c1=O	4.3	2.7	5.7	0.1	-7.5	.	.
COC(=O)Nc1nnc(-c2ccccc2OC)s1	-0.3	5.0	3.4	66.5*	2.2	11.1	-2.9	GDH-TPI dose=3.2*
C#CCNC(=O)/C=C/c1ccc(OC)cc1	3.2	1.6	3.5	-2.0	-2.7	.	.
N=c1c(S(=O)(=O)c2ccc(F)cc2)cc2c(=O)n3ccccc3nc2n1CC1CCCO1 (configuration not stated)	2.1	-2.6	6.6	83.6*	-0.1	96.9*	79.4*
Cc1ccc(CNC(=O)c2ccc(N3CCC4(CC3)CC(c3ccccc3)=NO4)c([N+](=O)[O-])c2)cc1	3.7	12.3	2.0	-8.1	-18.8	.	.

Assay outcomes deposited in PubChem BioAssay by several laboratories.
